Assay [1] concerns the target Tyrosine-protein kinase SYK (Homo sapiens) (UniProt P43405). To be noted: at 10 µM.
The target of assay [2] is T1, Mitogen-activated protein kinase kinase kinase 7 (Homo sapiens) (UniProt O43318).
T1 sequence (whole entry): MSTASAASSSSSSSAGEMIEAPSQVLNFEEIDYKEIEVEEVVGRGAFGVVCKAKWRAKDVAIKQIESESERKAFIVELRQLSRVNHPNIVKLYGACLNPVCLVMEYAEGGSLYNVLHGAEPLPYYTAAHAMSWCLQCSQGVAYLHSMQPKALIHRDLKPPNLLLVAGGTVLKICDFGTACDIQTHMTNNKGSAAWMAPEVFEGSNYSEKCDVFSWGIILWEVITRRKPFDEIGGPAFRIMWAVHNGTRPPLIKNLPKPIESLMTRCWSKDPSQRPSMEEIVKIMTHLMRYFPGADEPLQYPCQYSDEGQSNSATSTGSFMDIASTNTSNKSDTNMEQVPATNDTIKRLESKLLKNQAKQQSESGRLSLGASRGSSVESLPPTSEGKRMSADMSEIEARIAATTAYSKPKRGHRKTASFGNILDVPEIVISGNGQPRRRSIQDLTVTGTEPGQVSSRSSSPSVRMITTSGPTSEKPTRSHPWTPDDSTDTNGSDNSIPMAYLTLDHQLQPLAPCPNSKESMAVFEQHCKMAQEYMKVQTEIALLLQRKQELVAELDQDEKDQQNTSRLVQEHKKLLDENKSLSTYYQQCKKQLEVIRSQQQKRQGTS
Particulars: at 1 µM.

The target of assay [3] is T1, Mitogen-activated protein kinase kinase kinase 7 (Homo sapiens). Particulars: at 10 µM.
Assay [4] concerns the target T2, Serine/threonine-protein kinase TAO2 (Homo sapiens) (UniProt Q9UL54).
T2 sequence (whole entry): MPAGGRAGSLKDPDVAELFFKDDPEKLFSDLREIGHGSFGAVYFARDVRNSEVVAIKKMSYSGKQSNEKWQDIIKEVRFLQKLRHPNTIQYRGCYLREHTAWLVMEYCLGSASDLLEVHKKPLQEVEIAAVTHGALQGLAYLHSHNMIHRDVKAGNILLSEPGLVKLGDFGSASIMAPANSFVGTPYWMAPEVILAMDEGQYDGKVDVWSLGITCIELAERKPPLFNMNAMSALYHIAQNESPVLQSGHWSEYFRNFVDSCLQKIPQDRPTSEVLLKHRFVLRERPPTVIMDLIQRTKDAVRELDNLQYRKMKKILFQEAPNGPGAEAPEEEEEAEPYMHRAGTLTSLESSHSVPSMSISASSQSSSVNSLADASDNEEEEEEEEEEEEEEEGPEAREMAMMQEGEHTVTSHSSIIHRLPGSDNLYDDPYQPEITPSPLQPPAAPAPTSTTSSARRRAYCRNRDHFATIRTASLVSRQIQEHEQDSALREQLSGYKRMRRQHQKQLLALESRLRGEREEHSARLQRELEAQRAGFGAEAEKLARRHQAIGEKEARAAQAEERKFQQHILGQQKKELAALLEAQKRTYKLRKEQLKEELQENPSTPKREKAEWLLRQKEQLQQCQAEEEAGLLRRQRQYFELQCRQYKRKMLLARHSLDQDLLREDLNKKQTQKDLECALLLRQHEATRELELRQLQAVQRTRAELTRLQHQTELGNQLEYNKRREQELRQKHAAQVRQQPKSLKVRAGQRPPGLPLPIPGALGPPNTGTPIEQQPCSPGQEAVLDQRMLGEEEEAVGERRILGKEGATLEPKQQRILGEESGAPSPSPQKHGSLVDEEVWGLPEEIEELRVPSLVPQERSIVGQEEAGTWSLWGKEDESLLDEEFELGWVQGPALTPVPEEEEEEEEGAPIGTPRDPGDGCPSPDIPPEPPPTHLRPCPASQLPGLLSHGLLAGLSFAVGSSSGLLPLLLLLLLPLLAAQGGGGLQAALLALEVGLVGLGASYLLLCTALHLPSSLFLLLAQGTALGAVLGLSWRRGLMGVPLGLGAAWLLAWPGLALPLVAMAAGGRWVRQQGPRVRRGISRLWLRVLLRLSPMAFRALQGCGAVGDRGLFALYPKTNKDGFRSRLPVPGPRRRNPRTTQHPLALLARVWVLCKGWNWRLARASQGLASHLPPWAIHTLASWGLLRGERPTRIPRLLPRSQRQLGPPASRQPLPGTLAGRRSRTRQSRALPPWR
Particulars: at 1 µM.

For assay [5], the target named is T2, Serine/threonine-protein kinase TAO2 (Homo sapiens). To be noted: at 10 µM.
Assay [6] concerns the target T3, Serine/threonine-protein kinase TAO3 (Homo sapiens) (UniProt Q9H2K8).
T3 sequence (whole entry): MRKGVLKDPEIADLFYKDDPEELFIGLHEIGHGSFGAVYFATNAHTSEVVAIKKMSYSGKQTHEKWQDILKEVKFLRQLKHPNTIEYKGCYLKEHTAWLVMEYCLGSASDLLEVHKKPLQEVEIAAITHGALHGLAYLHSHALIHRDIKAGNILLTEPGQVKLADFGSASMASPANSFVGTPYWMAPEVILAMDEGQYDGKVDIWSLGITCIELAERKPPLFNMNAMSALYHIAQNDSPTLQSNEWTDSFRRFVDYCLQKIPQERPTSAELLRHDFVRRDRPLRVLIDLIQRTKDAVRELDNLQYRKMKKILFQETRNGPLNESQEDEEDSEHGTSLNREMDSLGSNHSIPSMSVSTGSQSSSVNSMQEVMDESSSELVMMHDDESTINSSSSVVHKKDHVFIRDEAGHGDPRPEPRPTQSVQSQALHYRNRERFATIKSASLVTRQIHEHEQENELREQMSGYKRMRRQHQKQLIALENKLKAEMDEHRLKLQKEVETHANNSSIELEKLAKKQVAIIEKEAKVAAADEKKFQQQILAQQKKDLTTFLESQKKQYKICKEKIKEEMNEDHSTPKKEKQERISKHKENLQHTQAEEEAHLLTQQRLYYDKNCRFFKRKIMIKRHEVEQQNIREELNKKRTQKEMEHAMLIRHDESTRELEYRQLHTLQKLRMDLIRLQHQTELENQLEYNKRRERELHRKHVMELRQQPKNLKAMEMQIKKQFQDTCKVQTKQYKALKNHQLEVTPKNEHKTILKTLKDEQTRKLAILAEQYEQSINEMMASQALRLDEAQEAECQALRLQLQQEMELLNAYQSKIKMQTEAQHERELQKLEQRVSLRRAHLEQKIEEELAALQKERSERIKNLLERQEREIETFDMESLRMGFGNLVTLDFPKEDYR
Particulars: at 1 µM.

The target in assay [7] is T3, Serine/threonine-protein kinase TAO3 (Homo sapiens). To be noted: at 10 µM.
Assay [8] addresses T4, Serine/threonine-protein kinase TBK1 (Homo sapiens) (UniProt Q9UHD2).
T4 sequence (whole entry): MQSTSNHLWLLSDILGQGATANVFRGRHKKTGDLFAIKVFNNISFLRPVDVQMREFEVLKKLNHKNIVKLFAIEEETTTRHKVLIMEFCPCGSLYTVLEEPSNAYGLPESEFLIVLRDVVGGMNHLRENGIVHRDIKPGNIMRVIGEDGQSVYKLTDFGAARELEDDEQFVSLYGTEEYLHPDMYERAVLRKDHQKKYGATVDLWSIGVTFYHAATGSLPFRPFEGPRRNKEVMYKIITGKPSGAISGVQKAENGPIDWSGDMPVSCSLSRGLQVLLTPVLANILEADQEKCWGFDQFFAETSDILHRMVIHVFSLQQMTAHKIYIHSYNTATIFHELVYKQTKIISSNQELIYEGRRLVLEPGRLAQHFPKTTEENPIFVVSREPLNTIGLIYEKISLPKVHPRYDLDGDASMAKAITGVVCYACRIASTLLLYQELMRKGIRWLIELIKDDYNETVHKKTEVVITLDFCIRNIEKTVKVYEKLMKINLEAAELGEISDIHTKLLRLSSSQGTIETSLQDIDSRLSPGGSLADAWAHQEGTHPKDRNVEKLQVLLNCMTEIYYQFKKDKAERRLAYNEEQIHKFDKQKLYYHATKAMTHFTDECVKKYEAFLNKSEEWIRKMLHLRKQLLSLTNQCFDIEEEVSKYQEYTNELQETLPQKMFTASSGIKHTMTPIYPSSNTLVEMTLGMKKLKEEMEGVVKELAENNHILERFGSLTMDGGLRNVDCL
Particulars: at 1 µM.

Assay [9] addresses T4, Serine/threonine-protein kinase TBK1 (Homo sapiens). Particulars: at 10 µM.
The target of assay [10] is T5, TGF-beta receptor type-1 (Homo sapiens) (UniProt P36897).
T5 sequence (whole entry): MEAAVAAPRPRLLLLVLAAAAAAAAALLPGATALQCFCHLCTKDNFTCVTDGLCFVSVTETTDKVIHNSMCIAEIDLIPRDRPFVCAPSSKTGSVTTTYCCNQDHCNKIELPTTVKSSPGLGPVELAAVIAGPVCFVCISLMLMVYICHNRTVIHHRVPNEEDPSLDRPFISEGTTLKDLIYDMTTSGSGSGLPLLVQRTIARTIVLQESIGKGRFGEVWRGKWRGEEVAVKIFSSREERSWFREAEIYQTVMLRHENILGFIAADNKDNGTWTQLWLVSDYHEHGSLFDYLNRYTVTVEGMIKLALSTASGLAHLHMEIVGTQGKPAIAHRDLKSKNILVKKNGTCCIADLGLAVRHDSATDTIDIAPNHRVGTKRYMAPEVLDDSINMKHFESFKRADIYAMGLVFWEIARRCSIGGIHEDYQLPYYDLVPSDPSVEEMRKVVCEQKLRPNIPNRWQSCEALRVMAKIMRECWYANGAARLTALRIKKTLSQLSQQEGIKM
To be noted: at 1 µM.

The target in assay [11] is Insulin-like growth factor 1 receptor (Homo sapiens) (UniProt P08069). To be noted: at 1 µM.
Assay [12] has the same target. To be noted: at 10 µM.
The target of assay [13] is T6, Inhibitor of nuclear factor kappa-B kinase subunit alpha (Homo sapiens) (UniProt O15111).
T6 sequence (whole entry): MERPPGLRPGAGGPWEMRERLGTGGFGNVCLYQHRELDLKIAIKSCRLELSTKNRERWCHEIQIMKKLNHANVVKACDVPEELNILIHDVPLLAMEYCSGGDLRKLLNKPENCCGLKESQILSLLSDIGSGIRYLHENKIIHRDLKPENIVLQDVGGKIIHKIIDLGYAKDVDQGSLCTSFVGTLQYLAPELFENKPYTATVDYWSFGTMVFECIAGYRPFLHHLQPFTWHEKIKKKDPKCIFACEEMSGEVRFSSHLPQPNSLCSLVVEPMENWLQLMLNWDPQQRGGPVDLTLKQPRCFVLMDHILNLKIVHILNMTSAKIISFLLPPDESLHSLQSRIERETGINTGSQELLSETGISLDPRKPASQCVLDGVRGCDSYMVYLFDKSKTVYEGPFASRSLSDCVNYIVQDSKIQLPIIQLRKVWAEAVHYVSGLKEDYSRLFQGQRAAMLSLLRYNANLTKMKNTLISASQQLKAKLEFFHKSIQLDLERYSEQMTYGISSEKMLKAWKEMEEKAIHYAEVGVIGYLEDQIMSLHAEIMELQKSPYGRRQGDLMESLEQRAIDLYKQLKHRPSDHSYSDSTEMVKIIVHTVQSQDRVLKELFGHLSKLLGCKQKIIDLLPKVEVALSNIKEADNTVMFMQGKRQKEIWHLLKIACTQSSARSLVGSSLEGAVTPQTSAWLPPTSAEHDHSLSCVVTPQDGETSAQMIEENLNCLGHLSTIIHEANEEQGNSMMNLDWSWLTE
Particulars: at 1 µM.

In assay [14] the target is T6, Inhibitor of nuclear factor kappa-B kinase subunit alpha (Homo sapiens). Particulars: at 10 µM.
For assay [15], the target named is T7, Inhibitor of nuclear factor kappa-B kinase subunit beta (Homo sapiens) (UniProt O14920).
T7 sequence (whole entry): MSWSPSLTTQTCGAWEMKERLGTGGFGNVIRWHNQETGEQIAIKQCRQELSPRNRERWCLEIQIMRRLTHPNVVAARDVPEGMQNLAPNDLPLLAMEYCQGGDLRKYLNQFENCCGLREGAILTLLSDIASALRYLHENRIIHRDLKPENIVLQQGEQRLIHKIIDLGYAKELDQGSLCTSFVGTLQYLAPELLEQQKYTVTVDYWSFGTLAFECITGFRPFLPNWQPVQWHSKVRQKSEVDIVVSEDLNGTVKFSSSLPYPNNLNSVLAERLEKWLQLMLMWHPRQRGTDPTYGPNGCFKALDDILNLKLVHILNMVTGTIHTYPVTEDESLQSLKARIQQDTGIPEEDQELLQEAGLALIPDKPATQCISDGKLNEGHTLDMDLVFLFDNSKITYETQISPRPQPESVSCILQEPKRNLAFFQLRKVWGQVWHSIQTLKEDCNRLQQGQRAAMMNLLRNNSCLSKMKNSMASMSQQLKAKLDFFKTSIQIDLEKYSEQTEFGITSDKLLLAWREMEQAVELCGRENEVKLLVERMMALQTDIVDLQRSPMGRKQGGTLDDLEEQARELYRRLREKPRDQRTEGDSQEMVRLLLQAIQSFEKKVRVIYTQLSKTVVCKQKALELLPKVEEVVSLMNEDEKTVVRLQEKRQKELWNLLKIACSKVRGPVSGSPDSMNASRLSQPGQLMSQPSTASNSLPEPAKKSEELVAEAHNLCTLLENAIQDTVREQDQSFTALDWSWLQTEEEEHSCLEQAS
To be noted: at 1 µM.

Assay [16] has as its target T7, Inhibitor of nuclear factor kappa-B kinase subunit beta (Homo sapiens). Particulars: at 10 µM.
The target of assay [17] is Insulin receptor (Homo sapiens) (UniProt P06213). Particulars: at 1 µM.
Insulin receptor (Homo sapiens), sequence (P06213 28-758 limits assumed): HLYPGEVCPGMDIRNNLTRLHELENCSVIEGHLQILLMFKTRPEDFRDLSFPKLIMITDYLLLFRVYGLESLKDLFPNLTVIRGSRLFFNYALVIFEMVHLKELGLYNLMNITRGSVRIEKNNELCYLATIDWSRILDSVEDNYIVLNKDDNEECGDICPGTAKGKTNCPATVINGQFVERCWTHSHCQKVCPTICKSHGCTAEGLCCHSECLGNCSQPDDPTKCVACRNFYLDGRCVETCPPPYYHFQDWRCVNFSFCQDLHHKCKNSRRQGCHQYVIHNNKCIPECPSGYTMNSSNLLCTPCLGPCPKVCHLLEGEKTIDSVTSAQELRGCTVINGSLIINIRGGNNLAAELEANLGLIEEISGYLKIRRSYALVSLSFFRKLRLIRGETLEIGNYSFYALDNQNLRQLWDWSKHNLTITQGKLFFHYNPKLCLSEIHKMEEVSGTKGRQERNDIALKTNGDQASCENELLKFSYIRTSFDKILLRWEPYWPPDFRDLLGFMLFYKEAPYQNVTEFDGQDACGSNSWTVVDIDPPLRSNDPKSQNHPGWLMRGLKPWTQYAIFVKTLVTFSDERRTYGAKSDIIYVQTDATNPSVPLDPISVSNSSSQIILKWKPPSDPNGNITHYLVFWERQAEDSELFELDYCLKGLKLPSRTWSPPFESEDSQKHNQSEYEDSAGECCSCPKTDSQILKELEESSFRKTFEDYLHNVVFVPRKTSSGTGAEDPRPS
Insulin receptor (Homo sapiens), sequence (P06213 763-1382 limits assumed): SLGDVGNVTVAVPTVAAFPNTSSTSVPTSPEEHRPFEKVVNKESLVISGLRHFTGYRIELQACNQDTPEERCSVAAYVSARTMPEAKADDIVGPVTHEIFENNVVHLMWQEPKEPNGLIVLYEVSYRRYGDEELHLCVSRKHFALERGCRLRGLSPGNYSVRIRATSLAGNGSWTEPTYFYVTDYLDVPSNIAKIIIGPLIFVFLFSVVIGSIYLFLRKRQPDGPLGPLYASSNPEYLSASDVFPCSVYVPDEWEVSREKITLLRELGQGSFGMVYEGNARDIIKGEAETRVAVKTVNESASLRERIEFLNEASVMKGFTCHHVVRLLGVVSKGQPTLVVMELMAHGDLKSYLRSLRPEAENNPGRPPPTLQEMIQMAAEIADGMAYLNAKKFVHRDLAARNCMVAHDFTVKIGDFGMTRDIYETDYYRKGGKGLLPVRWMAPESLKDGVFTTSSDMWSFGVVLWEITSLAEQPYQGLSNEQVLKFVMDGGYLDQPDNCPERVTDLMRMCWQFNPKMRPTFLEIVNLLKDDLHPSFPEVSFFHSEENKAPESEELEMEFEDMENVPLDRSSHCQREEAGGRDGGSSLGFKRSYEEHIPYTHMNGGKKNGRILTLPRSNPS

Insulin-like growth factor 1 receptor (Homo sapiens), sequence (P08069 31-736 limits assumed): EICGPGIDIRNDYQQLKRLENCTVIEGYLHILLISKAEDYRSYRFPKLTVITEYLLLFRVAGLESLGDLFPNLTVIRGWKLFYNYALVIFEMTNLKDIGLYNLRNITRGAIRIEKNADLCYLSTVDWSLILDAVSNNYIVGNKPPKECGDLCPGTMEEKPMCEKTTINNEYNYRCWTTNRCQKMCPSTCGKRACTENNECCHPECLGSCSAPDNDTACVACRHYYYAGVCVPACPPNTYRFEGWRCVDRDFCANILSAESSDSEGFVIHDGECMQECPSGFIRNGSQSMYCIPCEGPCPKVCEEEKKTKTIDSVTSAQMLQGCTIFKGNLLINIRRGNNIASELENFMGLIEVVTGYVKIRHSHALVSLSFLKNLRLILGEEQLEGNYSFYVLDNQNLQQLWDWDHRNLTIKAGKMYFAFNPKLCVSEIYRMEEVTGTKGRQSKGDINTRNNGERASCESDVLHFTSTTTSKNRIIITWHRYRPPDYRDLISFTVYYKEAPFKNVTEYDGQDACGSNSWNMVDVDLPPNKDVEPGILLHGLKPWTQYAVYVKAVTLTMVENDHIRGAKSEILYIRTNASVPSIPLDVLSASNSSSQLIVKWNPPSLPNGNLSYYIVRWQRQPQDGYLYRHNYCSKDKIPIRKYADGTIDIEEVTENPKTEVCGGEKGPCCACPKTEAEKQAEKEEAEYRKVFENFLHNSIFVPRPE
Insulin-like growth factor 1 receptor (Homo sapiens), sequence (P08069 741-1367 limits assumed): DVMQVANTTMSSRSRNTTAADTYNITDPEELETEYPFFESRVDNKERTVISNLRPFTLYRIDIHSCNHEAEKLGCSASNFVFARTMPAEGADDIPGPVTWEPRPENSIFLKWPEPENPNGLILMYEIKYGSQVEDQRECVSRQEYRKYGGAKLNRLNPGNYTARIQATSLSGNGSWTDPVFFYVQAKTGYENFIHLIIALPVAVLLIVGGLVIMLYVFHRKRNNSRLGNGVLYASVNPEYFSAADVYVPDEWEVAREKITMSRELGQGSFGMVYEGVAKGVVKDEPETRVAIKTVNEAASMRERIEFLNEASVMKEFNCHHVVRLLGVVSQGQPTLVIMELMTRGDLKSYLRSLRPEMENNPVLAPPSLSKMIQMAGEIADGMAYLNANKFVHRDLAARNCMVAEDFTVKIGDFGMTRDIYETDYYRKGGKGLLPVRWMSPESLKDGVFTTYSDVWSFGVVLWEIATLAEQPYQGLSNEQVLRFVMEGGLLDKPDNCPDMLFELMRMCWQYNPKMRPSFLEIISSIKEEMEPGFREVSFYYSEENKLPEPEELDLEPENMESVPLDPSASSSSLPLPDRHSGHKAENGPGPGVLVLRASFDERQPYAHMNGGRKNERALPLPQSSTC

For the molecule `O=C1NC(=O)c2c1c1c3ccccc3[nH]c1n1cncc21`, the residual activity was determined as 25% in [1]; 55% in [2]; 30% in [3]; 88% in assay [4]; 69% in [5]; 69% in [6]. Further, the residual activity amounted to 63% in assay [7]; 53% in assay [8]; 35% in [9]; 91% in [10]; 45% in assay [11]; 30% in [12]. The residual activity in assay [13] turned out to be 63%; in assay [14], 55%; in [15], 94%; in [16] it was 80%; in assay [17], 10%.

The values are drawn from ChEMBL document CHEMBL2218924, “A broad activity screen in support of a chemogenomic map for kinase signalling research and drug discovery” (Biochem J, 2013).
